According to PubChem BioAssay AID1345083 (National Center for Advancing Translational Sciences (NCATS), 2018):
Among all 94,000 compounds or so, about 6,200 (6.6%) were called active. Inconclusive results (about 31%) are left out. Calls follow the shape of the dose curve; as a rule, active = well fitted inhibition curve with a large enough effect; inconclusive = small, poorly fitted or top-dose-only effect; inactive = flat fitted curve, though single readings scatter. Many of the other results were omitted from the sample, so actives are more common in it than they were.

Test: Cytotoxic Profiling in HEK 293 Cell Line of Diverse Libraries Using Quantitative High-Throughput Screening; also: nearly all actives have a fitted effect of over 60% in size
Conditions: HEK 293 viability, ATP luminescence (CellTiter-Glo), 48-72 h; series mostly up to 115 µM; activity change, negative = cytotoxicity: at the top concentration
Description: Cell-based phenotypic screening is a commonly used approach to discover biological pathways, novel drug targets, chemical probes and high-quality hit-to-lead molecules. Many hits identified from high-throughput screening campaign are ruled out through a series of follow-up potency, selectivity/specificity, and cytotoxicity assays. Prioritization of molecules with little or no cytotoxicity for a more in-depth downstream evaluation influence the future direction of projects, so cytotoxicity profiling of the screening libraries at early stage is essential for increasing the likelihood of candidate success. In this study, we analyzed results from a cell-based cytotoxicity screening campaign, comprising nearly 10,000 compounds in NCATS annotated libraries, and over 100,000 compounds in a diversity library, evaluated in four normal cell lines (HEK 293, NIH 3T3, CRL-7250 and HaCat) and a cancer cell line (KB 3-1, a HeLa subline) with overall screening outcomes, hit rates, pan-activity and selectivity. For the annotated library, we also examined the primary targets and mechanistic pathways regularly associated with cell death. To our knowledge, this is the first study to use high-throughput screening to profile large libraries for cytotoxicity assessment in both normal and cancer cell lines. In summary, the results generated here constitutes a valuable resource for the scientific community and provides insight on identifying cytotoxic compounds with particular mechanisms of action, and prioritizing compounds with suitable cytotoxicity profile for further evaluation.
HEK 293 cells were seeded into white 1536-well plates using a Multidrop Combi peristaltic dispenser (ThermoFisher, Waltham, MA) at a density of 250 cells/well in 5 uL of medium respectively. A pintool (Kalypsys) was used to transfer 23 nL of compound solution to the 1536-well assay plates. After 48 or 72 hr incubation at 37 degree Celsius, 5% CO2 and 95% humidity, 2.5 uL of CellTiter-Glo (Promega) was dispensed into each well using a dispenser (Aspect Automation, St. Paul, MN) with solenoid valves (Lee Valves, Westbrook CT). Plates were left at room temperature for 10 min before imaging the ATP-coupled luminescence using a ViewLux microplate imager (PerkinElmer, Waltham, MA).
% is scaled to controls: 0 for no effect and ±100 for the full control effect; potency is read from the fitted curve at half-maximal effect.

Row | SMILES | activity change, negative = cytotoxicity | outcome | Potency
1 | CC(C)C(=O)N1CCC2(CC1)NCc1ccccc1-n1ccnc12 | -12.3% (inactive) | – | –
2 | COC(=O)c1ccc(NC(=O)N2[C@H]3CC[C@@H]2c2cnc(-c4ccc(F)cc4)nc2C3)cc1 | – | – | 44.7 µM (active)
3 | FC(F)(F)CN1C2CCC1CN(c1ccc(C(F)(F)F)nc1)C2 | -14.1% (inactive) | – | –
4 | Cc1cccc(CC(=O)N2[C@H]3CC[C@@H]2c2cnc(C)nc2C3)c1 | – | inactive | –
5 | CC[C@H]1CN2CC[C@H]1C[C@@H]2CNCc1cccc(C#N)c1 | -0.0855% [at 230 µM] (inactive) | – | –
6 | CCCCc1cn(C[C@H]2CC3CCN2C[C@@H]3C(=O)NCc2ccccc2)nn1 (stereo partly specified) | -1.65% [at 172 µM] (inactive) | – | –
7 | Cn1cc(CN2CCN3C(=O)N(c4ccccn4)C[C@H]3C2)cn1 | – | inactive [at 172 µM] | –
8 | Cc1ccc(S(=O)(=O)NC[C@H]2C[C@@H]3CCN2C[C@@H]3CN2CCN(c3ncccn3)CC2)cc1 | -6.41% (inactive) | – | –
9 | O=C(NC1CCCCC1)N1C[C@@H]2C[C@H](C1)c1c(-c3ccccc3F)ccc(=O)n1C2 | -25.2% [at 172 µM] (inactive) | – | –
10 | Cc1ccccc1OCC(=O)N1CCN(Cc2ccc(=O)n(C)c2)CC1 | -19.9% (inactive) | – | –
11 | CCC(CC)c1cc([C@H]2CN3CC[C@H]2C[C@@H]3CNS(=O)(=O)Cc2ccccc2)nc(-c2ccncc2)n1 | – | – | 31.6 µM (active)
12 | COc1cc2c(cc1-c1ccncc1)NC(=O)C21CCN(C(C)=O)CC1 | -19.9% [at 172 µM] (inactive) | – | –
13 | Cc1ccc([C@@H]2CN(C(=O)c3ccco3)[C@@H]3C4CCN(CC4)[C@@H]32)cc1 | -13.1% (inactive) | – | –
14 | O=[N+]([O-])c1ccc(N2CC3CCC(C2)N3CC(F)(F)F)nc1 | – | inactive | –
15 | CN(Cc1ccccc1)C[C@H]1CN2CC[C@H]1C[C@@H]2CNC(=O)Nc1cccc(C#N)c1 | – | – | 89.1 µM (active)
16 | COc1ccc(-c2cn(C[C@H]3C[C@@H]4CCN3C[C@@H]4C(=O)NCc3ccccc3)nn2)cc1 | -21% [at 172 µM] (inactive) | – | –
17 | CC(C)N1CCN(C(=O)Cc2cccn2-c2ccc(F)cc2)CC1 | -18.2% (inactive) | – | –
18 | O=C(c1ccncc1)N1C[C@@H]2C[C@H](C1)c1ccc(C3CCCCC3)c(=O)n1C2 | -2.59% [at 172 µM] (inactive) | – | –
19 | O=C(Cc1ccccc1)N1[C@H]2CC[C@@H]1c1cnc(-c3ccc(F)cc3)nc1C2 | – | – | 28.2 µM (active)
20 | O=C(c1ccc2c(c1)CCO2)N1C[C@@H](c2ccc(F)cc2)[C@@H]2[C@H]1C1CCN2CC1 | – | inactive | –
21 | CNC(C)c1ccc(Cl)cc1 (stereo unspecified) | -18.1% [at 230 µM] (inactive) | – | –

Row | SMILES | activity change, negative = cytotoxicity | outcome | Potency
22 | O=C1NC2(Cc3ccccc31)CN(CC1CC1)C2 | – | inactive [at 230 µM] | –
23 | CCCS(=O)(=O)NC[C@H]1C[C@@H]2CCN1C[C@@H]2c1cc(C2CCCC2)nn1C | -26.7% [at 172 µM] (inactive) | – | –
24 | Cc1ccc2c(n1)N(C)[C@H](CO)CCN(C1CCCC1)C2 | -1.63% [at 230 µM] (inactive) | – | –
25 | Cc1nc(C)c(C(=O)N2[C@H]3CC[C@@H]2c2cnc(-c4ccccc4)nc2C3)s1 | – | – | 39.8 µM (active)
26 | CN(CCc1ccccn1)C[C@H]1CN2CC[C@H]1C[C@@H]2CNC(=O)c1ccccc1 | -30% [at 172 µM] (inactive) | – | –
27 | O=C(Cc1cccc(F)c1)N1[C@H]2CC[C@@H]1c1cnc(-c3ccccc3)nc1C2 | -17.9% (inactive) | – | –
28 | C=CCOc1c(Cl)cc(CNC(C)Cn2cccn2)cc1OC (stereo unspecified) | -12.6% (inactive) | – | –
29 | Cc1ncc2c(n1)C[C@@H]1CC[C@H]2N1C(=O)c1ccccn1 | -3.35% (inactive) | – | –
30 | CCOc1ccc(C(=O)N2CCC3(CC2)c2nccn2-c2ccccc2CN3C)cc1 | -21.5% (inactive) | – | –
31 | C#C[C@H]1CN2CC[C@H]1C[C@@H]2CNC(=O)C1CC1 | -2.38% [at 230 µM] (inactive) | – | –
32 | O=[S+]1([O-])NC2(CCN(CC3CCOCC3)C2)COc2ccncc21 (stereo unspecified) | – | inactive | –
33 | O=C(c1cocn1)N1C[C@H](c2cccc(F)c2F)[C@@H]2[C@H]1C1CCN2CC1 | – | inactive | –
34 | COc1cc2c(cc1OC1CCCC1)NC(=O)C21CCN(c2nccs2)CC1 | – | – | 89.1 µM (active)
35 | C=CCN(C)C[C@H]1CN2CC[C@H]1C[C@@H]2CNC(=O)Nc1cccc(SC)c1 | – | – | 63.1 µM (active)
36 | CCC(CC)c1cc([C@H]2CN3CC[C@H]2C[C@@H]3CNC(=O)NCc2ccccc2)nc(-c2ccncc2)n1 | – | – | 28.2 µM (active)
37 | COc1cc2c(cc1OCc1ccncc1)NC(=O)C21CCN(c2ncccn2)CC1 | – | – | 100 µM (active)
38 | CCCNC(=O)OC[C@H]1C[C@@H]2CCN1C[C@@H]2c1cc(-c2ccc(OC)c(OC)c2)nn1C | -12.2% (inactive) | – | –
39 | COc1cc2c(cc1Oc1cccc(N(C)C)c1)NC(=O)C21CCN(Cc2ccccn2)CC1 | – | – | 44.7 µM (active)
40 | Cn1cnc(S(=O)(=O)N2[C@H]3CC[C@@H]2c2cnc(-c4ccc(F)cc4)nc2C3)c1 | -5.79% (inactive) | – | –
41 | CC(C)N1CC2CCC(C1)N2C(=O)N1CCCC1 | 4.58% [at 172 µM] (inactive) | – | –
42 | CCCS(=O)(=O)N1C[C@@H]2C[C@H](C1)c1ccc(-c3ccccc3C)c(=O)n1C2 | – | inactive [at 172 µM] | –

Row | SMILES | activity change, negative = cytotoxicity | outcome | Potency
43 | O=C(O)COCC(=O)N1C[C@@H]2C[C@H](C1)c1c(-c3ccc4ccccc4c3)ccc(=O)n1C2 | -2.71% [at 172 µM] (inactive) | – | –
44 | CC1=NOC2(CCN(Cc3cncs3)C2)C1 (stereo unspecified) | – | inactive [at 172 µM] | –
45 | C#C[C@H]1CN2CC[C@H]1C[C@@H]2COC(=O)Nc1cc(OC)cc(OC)c1 | – | – | 100 µM (active)
46 | O=C(NC[C@H]1C[C@@H]2CCN1C[C@@H]2CN1CCC(Cc2ccccc2)CC1)c1ccco1 | -25.4% [at 172 µM] (inactive) | – | –
47 | FC(F)(F)CN1C2CCC1CN(c1ccc(Cl)nn1)C2 | – | inactive | –
48 | CC(=O)N1CC2(CCN(Cc3cccnc3)C2)Cc2ccccc21 (stereo unspecified) | -16.8% (inactive) | – | –
49 | COc1cc2c(cc1OCc1ccccc1)NC(=O)C21CCN(C(=O)C(C)C)CC1 | – | – | 89.1 µM (active)
50 | COc1cccc([C@H]2CN(c3cc(C)nc(N)n3)[C@@H]3C4CCN(CC4)[C@H]23)c1 | -20.8% (inactive) | – | –
51 | O=[S+]1([O-])NCC2(CCN(Cc3cccnc3)C2)Oc2ncccc21 (stereo unspecified) | – | inactive | –
52 | O=C1CC2CCN(Cc3cccnc3)CC2CCN1 (stereo unspecified) | – | inactive [at 172 µM] | –
53 | O=C1NC2(Cc3ccccc31)CN(Cc1ccncc1)C2 | – | inactive [at 172 µM] | –
54 | Cc1ncc2c(n1)C[C@@H]1CC[C@H]2N1S(=O)(=O)c1ccc(F)cc1 | -9.05% (inactive) | – | –
55 | CCS(=O)(=O)N1[C@H]2CC[C@@H]1c1cnc(C)nc1C2 | – | inactive | –
56 | COc1cc2c(cc1Oc1ccccc1)NC(=O)C21CCN(c2ccnc(C)n2)CC1 | – | – | 63.1 µM (active)
57 | CC[C@H]1CN2CC[C@H]1C[C@@H]2CNC(=O)c1ccc(N(C)C)cc1 | 4.54% [at 172 µM] (inactive) | – | –
58 | Cc1ccc(S(=O)(=O)NC[C@H]2C[C@@H]3CCN2C[C@@H]3CN2CCSCC2)cc1 | 0.97% [at 172 µM] (inactive) | – | –
59 | COc1cc2c(cc1OCc1ccncc1)NC(=O)C21CCN(c2ncc(F)cn2)CC1 | – | – | 50.1 µM (active)
60 | COc1ccc([C@@H]2CN(C(=O)c3c(C)noc3C)[C@@H]3C4CCN(CC4)[C@@H]32)cc1 | -7.87% (inactive) | – | –
61 | Cc1noc(C)c1C(=O)N1C2CCC1CN(Cc1cccnc1)C2 | -29.8% (inactive) | – | –
